Screening results (PubChem BioAssay)
CYP2C9 inhib: human CYP2C9 inhibition | CYP2C9 Supersomes, luciferin-H conversion, luminescence | inhibition, % at 5 µM | 96,000 compounds, 20% hits;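 active means blocking of liver enzyme CYP2C9 beyond about 50% at 5 µM, limit read from the data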
Target sequence (P11712 whole entry, looked up): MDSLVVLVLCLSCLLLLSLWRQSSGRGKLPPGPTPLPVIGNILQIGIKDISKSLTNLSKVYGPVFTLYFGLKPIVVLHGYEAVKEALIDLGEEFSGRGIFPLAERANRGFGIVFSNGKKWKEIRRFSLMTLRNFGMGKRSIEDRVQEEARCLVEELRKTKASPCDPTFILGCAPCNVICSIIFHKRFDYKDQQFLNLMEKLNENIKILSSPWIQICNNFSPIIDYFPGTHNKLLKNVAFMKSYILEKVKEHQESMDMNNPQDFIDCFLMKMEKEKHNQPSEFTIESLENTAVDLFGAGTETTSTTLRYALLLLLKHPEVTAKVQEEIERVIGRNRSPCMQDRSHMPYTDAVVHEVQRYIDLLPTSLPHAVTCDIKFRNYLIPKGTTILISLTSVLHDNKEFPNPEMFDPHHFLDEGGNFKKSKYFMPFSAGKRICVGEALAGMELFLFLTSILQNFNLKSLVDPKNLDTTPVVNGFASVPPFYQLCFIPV
CYP2C19 activ: increases human CYP2C19 enzyme activity | activation factor at 5 µM | P33261 | AID 1025 | recombinant CYP2C19, luciferin-H EGE luminescence; hits give high values; 0 = fully inhibited enzyme, 1 = untreated enzyme | 96,000 tested, under 10 active;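 active means activation factor of at least 2 at 5 µM in the primary screen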;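 further: 0 = wells with 2.5 mM tranylcypromine and 1 = vehicle-only wells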
CYP2C9 act: increases human cytochrome P450 2C9 activity; P11712; activation factor at 5 µM; recombinant CYP2C9, luciferin-H conversion, luminescence; hits give high values; factor 1 = untreated enzyme, 0 = blocked; AID 1024; 96,000 compounds, 1.4% hits;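 active means activation factor of 2 or more for CYP2C9 at a 5 µM dose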;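 further: 0 = sulfaphenazole-blocked wells and 1 = vehicle-only wells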
PostGolgi ctrl: inhibits growth of the yeast control strain; efflux-deficient yeast background strain, growth absorbance A615, 16 h; inhibition, % at 10 µM; 98,000 compounds, 5% hits; AID 738
CYP2C19 inh: human CYP2C19 inhibition; CYP2C19 Supersomes, luciferin-H EGE luminescence, 30 min; inhibition, % at 5 µM; P33261; 96,000 compounds, 21% hits;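 active means CYP2C19 inhibition above a set limit at 5 µM in the primary screen, cut at about 50% in these data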;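 further: plate controls were negative control wells for no effect and 2.5 mM tranylcypromine positive control for full effect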
PostGolgi yeast: growth inhibition of a yeast mutant, post-Golgi transport screen; post-Golgi transport phenotypic cell assay; inhibition, % at 10 µM; 98,000 compounds, 0.9% hits;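 further: yeast cells grown in 1536-well plates; yeast grown about 18 h at 30C before absorbance read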
An asterisk follows results filed as active; nt = no result shown. The list is a sample of the results. Unless noted, no stated cut-off is given here; in the data, active means inhibition above about 30%; inactive means the rest.

SMILES | CYP2C9 inhib | CYP2C19 activ | CYP2C9 act | PostGolgi ctrl | CYP2C19 inh | PostGolgi yeast
COc1cc(-c2cccs2)cc(=O)c2c(C)oc(C)c12 | 41 | 0.9 | 0.6 | 3 | 13 | -9
CCCCC(CC)CNC(=O)c1cccs1 (configuration not stated) | 91* | 0.1 | 0.1 | 13 | 88* | -4
COC(=O)c1ccsc1NC(=O)C1=COCCO1 | 5 | 1.1 | 1 | -5 | -6 | -4
O=C1CSC(c2cn(-c3ccccc3)nc2-c2ccc3c(c2)OCCO3)N1CCN1CCOCC1 (configuration not stated) | 78* | 0.2 | 0.2 | 9 | 81* | -6
CCCN(CCC)CCNS(=O)(=O)c1ccc2c(c1)oc(=O)n2C | -7 | 1.1 | 1.1 | 1 | -7 | -7
O=C1C(N2CCOCC2)=C(n2nnc3ccccc32)C(=O)c2ccccc21 | 90* | 0 | 0.1 | 13 | 100* | 1
CCOC(=O)c1cnc(SC)nc1Nc1cccc(F)c1 | 70* | 0.6 | 0.3 | -21 | 35 | 18
Cc1cc(NC(=O)C2CC(c3ccc(Cl)cc3)=NO2)no1 (configuration not stated) | 21 | 0.8 | 0.8 | 0 | 16 | -2
CCOc1cc(CNCC2CCCO2)cc(Br)c1OCC(N)=O (configuration not stated) | 0 | 1 | 1 | 15 | -1 | 6
COc1ccc(S(=O)(=O)Nc2ccc3c(c2)OCO3)cc1C | 36 | 0 | 0.6 | -5 | 99* | -5
Cc1cc(NC(=O)C(C)(C)C)no1 | -3 | 1 | 1 | 3 | -3 | -8
Nc1c(S(=O)(=O)c2cc(Cl)ccc2Cl)c2nc3ccccc3nc2n1CCN1CCOCC1 | 96* | 0.2 | 0 | 18 | 79* | 1
Cc1nn(-c2ccccc2)c2c1C(c1ccc(F)cc1F)C(C#N)=C(N)O2 (configuration not stated) | 82* | 0.3 | 0.2 | -3 | 68* | 0
COc1cc(C(=O)N2CCN=C2c2ccccc2)cc(OC)c1OC | -6 | 0.6 | 1.1 | 17 | 41 | -13
COC(=O)C1=C(C)OC(N)=C(C#N)C1c1ccc(OC)c(OC)c1OC (configuration not stated) | 54* | 0.4 | 0.5 | 5 | 58* | 5
CCOc1ccc(N(Cc2cc3ccc(C)cc3[nH]c2=O)S(C)(=O)=O)cc1 | 4 | 0.9 | 1 | 3 | 11 | 21
O=C(C/C=N/OCc1ccc(Cl)cc1Cl)c1ccc(Cl)cc1 | 1 | 0.7 | 1 | 2 | 28 | 0
COc1ccccc1NC(=O)c1cn(C)c(=O)c2cc(OC)c(OC)cc12 | 28 | 1 | 0.7 | 8 | 1 | 3
Cc1cccc(-n2c(SCc3cc(=O)n4c(C)cccc4n3)nc3[nH]ncc3c2=O)c1 | -2 | 0.7 | 1 | 8 | 28 | 5
O=C(OCC(=O)c1c[nH]c2ccccc12)c1ccc(Br)o1 | 22 | 0.3 | 0.8 | 6 | 66* | -2
O=C(CN1CCN(c2ccccn2)CC1)N1c2ccccc2CCc2ccccc21 | nt | nt | nt | 21 | nt | -4
Cc1ccc(C)c(-c2cc(C(=O)Nc3sc(C)c(C)c3C(N)=O)c3ccccc3n2)c1 | 96* | 0.6 | 0 | 24 | 41 | 9
CCCc1nnc2n1N=C(c1ccc(-c3cc(Cl)ccc3Cl)o1)CS2 | nt | nt | nt | -1 | nt | 4
Cc1cccc(N2CCN(C(=O)c3cc4c(=O)n(C)c5ccccc5c4n3C)CC2C)c1 (configuration not stated) | 94* | 0 | 0.1 | 37* | 99* | -2
O=C(NC(=S)Nc1ccc(Oc2ccc(Cl)cc2)cc1)c1ccccc1 | 31 | 0.9 | 0.7 | 1 | 8 | 13
Brc1ccccc1OCCCCCN1CCCC1 | -1 | 0.9 | 1 | 11 | 10 | -1
CCCOc1ccc(C2C(C(=O)c3ccc(C)o3)=C(O)C(=O)N2Cc2cccnc2)cc1 (configuration not stated) | 59* | 1.1 | 0.4 | nt | -10 | nt
CC(/C=C/c1ccco1)=N/NC(=O)Cc1cccs1 | 12 | 1 | 0.9 | 6 | 2 | 5
O=C(OCC(=O)N1CCc2ccccc21)C1=COCCO1 | nt | nt | nt | 2 | nt | 1
